# Test results published in paper PMC7862700, “An all-to-all approach to the identification of sequence-specific readers for epigenetic DNA modifications on cytosine”.
# Tests used:
# Assay in all cases: DAPPL (digital affinity profiling via proximity ligation, sequencing); 10 mM Tris-HCl pH 7.5, 50 mM NaCl, 1 mM DTT, 4% glycerol, room temperature, 30 min; GST-TFs on glutathione beads, 16-mer random dsDNA library, 0.1% formaldehyde crosslink after washing; high values mean tight binding
# FLI1 = target: T1, FLI1 (Homo sapiens, UniProt Q01543 1-452); conditions: protein: recombinant; tags: N-terminal GST; dsDNA, one strand shown
# T1 sequence: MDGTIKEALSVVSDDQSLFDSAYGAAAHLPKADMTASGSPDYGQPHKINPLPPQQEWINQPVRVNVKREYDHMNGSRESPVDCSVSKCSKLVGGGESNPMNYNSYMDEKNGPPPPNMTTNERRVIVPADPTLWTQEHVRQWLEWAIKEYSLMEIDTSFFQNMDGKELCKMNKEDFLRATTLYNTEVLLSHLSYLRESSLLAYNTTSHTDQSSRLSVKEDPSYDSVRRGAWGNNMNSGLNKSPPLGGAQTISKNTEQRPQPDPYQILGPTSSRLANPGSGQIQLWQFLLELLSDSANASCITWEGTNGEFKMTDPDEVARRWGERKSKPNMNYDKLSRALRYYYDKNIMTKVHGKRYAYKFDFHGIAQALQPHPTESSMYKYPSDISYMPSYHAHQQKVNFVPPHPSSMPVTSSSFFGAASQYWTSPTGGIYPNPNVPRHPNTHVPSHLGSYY
# In short: (§1)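 A tag-only sample was pooled with DNA-barcoded human transcription factors that had been expressed in yeast as GST fusions and captured on glutathione beads. The pools were incubated for 30 min at room temperature with 200 nmole of a random double-stranded 16-mer DNA library in Tris/NaCl/DTT/glycerol buffer, then washed, crosslinked with 0.1% formaldehyde, proximity-ligated (BsaI/T4 ligase, 1 h, 37 °C), PCR-amplified and sequenced on an Illumina NextSeq500. Binding signal is each hexamer's read frequency for a factor divided by its frequency for the tag-only sample.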
# ELK1 = target: T2, ELK1 (Homo sapiens, UniProt P19419 1-428); conditions: protein: recombinant; tags: N-terminal GST; dsDNA, one strand shown
# T2 sequence: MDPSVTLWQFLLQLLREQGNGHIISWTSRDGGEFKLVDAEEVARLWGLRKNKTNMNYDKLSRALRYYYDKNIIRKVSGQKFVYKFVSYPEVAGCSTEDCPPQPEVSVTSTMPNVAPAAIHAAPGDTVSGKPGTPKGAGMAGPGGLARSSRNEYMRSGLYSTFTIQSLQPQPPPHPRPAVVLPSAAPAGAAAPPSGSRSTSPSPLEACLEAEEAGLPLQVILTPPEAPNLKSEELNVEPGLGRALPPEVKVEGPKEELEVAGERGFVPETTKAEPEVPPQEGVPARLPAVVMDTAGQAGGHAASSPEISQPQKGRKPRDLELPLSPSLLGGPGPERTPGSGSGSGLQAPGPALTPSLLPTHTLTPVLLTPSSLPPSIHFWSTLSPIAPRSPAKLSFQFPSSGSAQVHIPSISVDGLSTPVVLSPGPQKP
# In short: as §1
# GABPA = target: T3, GABPA (Homo sapiens, UniProt Q06546 1-454); conditions: protein: recombinant; tags: N-terminal GST; dsDNA, one strand shown
# T3 sequence: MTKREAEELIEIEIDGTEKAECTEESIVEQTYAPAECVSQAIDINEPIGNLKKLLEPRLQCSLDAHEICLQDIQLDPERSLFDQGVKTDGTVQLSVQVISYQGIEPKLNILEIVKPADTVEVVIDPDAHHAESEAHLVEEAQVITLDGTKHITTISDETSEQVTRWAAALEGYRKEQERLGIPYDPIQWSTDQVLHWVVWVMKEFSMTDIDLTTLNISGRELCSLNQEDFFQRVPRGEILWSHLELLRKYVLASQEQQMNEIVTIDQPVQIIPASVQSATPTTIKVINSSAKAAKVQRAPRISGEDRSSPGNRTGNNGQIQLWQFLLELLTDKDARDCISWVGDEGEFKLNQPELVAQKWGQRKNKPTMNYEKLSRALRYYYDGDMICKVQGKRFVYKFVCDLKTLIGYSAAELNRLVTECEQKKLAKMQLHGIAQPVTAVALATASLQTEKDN
# In short: as §1
# ERG = target: T4, ERG (Homo sapiens, UniProt P11308 1-479); conditions: protein: recombinant; tags: N-terminal GST; dsDNA, one strand shown
# T4 sequence: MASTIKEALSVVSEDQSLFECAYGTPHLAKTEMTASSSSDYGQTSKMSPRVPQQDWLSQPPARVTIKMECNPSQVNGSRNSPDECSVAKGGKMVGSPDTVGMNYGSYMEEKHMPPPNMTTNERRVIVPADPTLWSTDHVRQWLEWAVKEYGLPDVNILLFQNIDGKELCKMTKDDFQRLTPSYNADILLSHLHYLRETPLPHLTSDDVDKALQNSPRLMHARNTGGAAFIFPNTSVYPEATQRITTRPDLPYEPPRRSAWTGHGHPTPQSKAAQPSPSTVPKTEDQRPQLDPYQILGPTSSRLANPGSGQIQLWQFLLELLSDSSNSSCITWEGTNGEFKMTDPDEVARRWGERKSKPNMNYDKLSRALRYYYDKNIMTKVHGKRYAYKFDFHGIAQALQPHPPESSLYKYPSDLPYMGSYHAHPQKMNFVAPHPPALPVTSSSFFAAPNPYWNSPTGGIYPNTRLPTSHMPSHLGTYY
# In short: as §1
# ELF1 = ELF1 (Homo sapiens, UniProt P32519 1-619); conditions: protein: recombinant; tags: N-terminal GST; dsDNA, one strand shown
# ELF1, sequence (P32519 whole entry): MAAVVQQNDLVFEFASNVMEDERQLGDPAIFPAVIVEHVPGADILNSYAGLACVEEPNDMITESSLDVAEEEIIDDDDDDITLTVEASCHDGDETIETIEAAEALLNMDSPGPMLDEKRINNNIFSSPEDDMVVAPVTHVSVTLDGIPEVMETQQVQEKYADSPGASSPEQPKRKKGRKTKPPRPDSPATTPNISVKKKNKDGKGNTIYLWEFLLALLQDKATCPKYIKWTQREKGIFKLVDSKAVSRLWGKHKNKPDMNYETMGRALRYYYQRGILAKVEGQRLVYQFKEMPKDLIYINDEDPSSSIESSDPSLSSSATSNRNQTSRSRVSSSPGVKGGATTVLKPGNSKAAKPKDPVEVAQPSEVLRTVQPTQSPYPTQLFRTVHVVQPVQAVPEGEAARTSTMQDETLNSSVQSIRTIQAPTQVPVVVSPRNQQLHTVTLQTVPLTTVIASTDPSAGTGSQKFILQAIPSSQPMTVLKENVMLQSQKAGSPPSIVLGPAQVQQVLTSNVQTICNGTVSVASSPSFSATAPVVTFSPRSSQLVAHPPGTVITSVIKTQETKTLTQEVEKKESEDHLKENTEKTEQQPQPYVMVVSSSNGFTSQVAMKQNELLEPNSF
# In short: as §1
# EHF = target: T5, EHF (Homo sapiens, UniProt Q9NZC4 1-300); conditions: protein: recombinant; tags: N-terminal GST; dsDNA, one strand shown
# T5 sequence: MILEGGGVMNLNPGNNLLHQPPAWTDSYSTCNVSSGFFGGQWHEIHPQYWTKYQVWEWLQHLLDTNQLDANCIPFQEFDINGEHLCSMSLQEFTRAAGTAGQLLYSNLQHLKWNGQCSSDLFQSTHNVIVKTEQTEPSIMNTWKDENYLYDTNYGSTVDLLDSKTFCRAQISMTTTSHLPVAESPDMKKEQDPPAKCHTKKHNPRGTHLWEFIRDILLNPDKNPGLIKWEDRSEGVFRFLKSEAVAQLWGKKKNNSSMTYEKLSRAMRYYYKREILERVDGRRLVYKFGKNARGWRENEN
# In short: as §1
# SPI1 = SPI1 (Homo sapiens, UniProt P17947 1-270); conditions: protein: recombinant; tags: N-terminal GST; dsDNA, one strand shown
# In short: as §1
# SPIB = SPIB (Homo sapiens, UniProt Q01892 1-262); conditions: protein: recombinant; tags: N-terminal GST; dsDNA, one strand shown
# SPIB, sequence (Q01892 whole entry): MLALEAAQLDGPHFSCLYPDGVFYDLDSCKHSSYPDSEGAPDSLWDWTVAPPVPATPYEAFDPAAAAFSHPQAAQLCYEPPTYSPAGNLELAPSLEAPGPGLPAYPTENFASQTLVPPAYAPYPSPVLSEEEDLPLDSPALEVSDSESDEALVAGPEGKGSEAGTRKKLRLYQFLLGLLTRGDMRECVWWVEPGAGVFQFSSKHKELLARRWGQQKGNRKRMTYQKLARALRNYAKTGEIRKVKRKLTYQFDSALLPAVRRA
# In short: as §1
# ELK3 = target: T6, ELK3 (Homo sapiens, UniProt P41970 1-407); conditions: protein: recombinant; tags: N-terminal GST; dsDNA, one strand shown
# T6 sequence: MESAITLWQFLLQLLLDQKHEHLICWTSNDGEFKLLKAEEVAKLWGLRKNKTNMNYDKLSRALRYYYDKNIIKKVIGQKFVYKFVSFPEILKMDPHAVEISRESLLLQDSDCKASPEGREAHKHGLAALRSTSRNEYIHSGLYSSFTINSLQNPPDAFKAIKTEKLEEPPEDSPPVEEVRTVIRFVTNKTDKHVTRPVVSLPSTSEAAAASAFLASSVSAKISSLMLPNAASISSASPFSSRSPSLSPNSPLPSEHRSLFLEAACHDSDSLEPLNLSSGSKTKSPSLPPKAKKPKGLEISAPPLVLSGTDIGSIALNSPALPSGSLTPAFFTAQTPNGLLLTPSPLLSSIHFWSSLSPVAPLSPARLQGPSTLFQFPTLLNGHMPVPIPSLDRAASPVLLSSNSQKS
# In short: as §1
# FEV = target: T7, FEV (Homo sapiens, UniProt Q99581 1-238); conditions: protein: recombinant; tags: N-terminal GST; dsDNA, one strand shown
# T7 sequence: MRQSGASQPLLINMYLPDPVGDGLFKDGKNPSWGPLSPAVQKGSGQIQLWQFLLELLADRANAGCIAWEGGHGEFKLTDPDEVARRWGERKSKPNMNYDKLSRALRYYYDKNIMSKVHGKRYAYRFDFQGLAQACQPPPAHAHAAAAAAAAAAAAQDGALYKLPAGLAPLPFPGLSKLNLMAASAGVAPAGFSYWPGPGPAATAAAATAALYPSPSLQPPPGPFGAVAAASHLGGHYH
# In short: as §1
# ETV5 = ETV5 (Homo sapiens, UniProt P41161 1-510); conditions: protein: recombinant; tags: N-terminal GST; dsDNA, one strand shown
# ETV5, sequence (P41161 whole entry): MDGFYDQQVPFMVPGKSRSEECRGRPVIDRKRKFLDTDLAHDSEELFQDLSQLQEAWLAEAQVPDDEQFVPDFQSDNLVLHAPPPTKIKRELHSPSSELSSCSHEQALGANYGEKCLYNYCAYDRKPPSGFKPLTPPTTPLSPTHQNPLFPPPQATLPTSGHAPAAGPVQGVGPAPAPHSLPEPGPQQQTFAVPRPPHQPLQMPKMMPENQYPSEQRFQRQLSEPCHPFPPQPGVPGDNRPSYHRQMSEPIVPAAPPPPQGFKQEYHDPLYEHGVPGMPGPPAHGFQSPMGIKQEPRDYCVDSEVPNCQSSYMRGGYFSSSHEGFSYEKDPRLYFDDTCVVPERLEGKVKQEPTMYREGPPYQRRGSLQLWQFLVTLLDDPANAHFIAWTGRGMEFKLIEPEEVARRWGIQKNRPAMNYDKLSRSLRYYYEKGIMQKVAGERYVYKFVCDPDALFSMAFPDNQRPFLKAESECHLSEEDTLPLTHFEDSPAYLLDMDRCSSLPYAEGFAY
# In short: as §1
# HSF1 = HSF1 (Homo sapiens, UniProt Q00613 1-529); conditions: protein: recombinant; tags: N-terminal GST; chain copies: 3; dsDNA, one strand shown
# HSF1, sequence (Q00613 whole entry): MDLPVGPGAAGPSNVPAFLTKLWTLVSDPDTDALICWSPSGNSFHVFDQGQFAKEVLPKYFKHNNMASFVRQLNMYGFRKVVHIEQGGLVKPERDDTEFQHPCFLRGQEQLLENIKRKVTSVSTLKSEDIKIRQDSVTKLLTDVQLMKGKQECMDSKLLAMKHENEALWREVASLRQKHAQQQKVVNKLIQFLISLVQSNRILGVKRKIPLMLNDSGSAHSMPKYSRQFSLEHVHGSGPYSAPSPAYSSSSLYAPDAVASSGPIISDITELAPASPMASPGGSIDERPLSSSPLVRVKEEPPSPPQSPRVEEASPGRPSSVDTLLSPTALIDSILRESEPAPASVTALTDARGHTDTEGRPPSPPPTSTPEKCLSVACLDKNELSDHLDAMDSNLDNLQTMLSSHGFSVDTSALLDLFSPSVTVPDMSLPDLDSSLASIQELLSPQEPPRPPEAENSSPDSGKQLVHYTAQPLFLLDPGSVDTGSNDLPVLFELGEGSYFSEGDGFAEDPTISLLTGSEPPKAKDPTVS
# In short: as §1
# SPIC = target: T8, SPIC (Homo sapiens, UniProt Q8N5J4 1-248); conditions: protein: recombinant; tags: N-terminal GST; dsDNA, one strand shown
# T8 sequence: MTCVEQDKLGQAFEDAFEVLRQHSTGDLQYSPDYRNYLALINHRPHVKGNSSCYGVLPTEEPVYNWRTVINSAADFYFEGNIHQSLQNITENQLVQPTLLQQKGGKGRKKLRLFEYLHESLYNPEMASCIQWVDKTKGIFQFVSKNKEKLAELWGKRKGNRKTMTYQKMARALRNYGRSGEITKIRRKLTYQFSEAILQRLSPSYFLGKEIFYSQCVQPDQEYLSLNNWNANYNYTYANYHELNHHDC
# In short: as §1
# ELF4 = ELF4 (Homo sapiens, UniProt Q99607 1-663); conditions: protein: recombinant; tags: N-terminal GST; dsDNA, one strand shown
# ELF4, sequence (Q99607 whole entry): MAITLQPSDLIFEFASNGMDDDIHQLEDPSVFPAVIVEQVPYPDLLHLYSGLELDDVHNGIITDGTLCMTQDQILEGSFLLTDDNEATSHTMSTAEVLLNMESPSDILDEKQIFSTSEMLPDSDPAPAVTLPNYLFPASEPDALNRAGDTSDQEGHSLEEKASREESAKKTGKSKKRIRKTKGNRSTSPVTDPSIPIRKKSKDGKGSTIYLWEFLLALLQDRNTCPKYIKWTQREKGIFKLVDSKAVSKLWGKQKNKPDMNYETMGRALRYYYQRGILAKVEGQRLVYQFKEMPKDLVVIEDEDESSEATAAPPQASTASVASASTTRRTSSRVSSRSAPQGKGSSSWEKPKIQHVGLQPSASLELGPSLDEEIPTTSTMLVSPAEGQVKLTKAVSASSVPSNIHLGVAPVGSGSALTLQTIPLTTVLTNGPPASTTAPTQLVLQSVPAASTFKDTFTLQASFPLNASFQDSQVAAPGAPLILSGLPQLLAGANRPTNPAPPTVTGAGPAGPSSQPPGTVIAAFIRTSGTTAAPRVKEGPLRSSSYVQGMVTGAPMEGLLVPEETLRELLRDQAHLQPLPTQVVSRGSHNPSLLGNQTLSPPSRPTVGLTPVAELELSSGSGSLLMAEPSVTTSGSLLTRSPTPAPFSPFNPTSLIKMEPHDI
# In short: as §1
# ELK4 = target: T9, ELK4 (Homo sapiens, UniProt P28324-2 1-405); conditions: protein: recombinant; tags: N-terminal GST; dsDNA, one strand shown
# T9 sequence: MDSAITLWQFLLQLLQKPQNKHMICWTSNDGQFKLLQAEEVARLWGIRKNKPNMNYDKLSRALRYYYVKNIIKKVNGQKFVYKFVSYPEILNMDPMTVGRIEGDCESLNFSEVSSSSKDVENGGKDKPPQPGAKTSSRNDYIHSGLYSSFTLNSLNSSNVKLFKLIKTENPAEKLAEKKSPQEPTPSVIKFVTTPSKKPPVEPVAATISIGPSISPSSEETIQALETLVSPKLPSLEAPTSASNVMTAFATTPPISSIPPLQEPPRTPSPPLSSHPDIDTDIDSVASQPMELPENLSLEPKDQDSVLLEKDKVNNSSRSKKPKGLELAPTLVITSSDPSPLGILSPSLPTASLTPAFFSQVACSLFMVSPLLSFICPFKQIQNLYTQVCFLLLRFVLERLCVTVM
# In short: as §1
# ETV2 = target: T10, ETV2 (Homo sapiens, UniProt O00321 1-342); conditions: protein: recombinant; tags: N-terminal GST; dsDNA, one strand shown
# T10 sequence: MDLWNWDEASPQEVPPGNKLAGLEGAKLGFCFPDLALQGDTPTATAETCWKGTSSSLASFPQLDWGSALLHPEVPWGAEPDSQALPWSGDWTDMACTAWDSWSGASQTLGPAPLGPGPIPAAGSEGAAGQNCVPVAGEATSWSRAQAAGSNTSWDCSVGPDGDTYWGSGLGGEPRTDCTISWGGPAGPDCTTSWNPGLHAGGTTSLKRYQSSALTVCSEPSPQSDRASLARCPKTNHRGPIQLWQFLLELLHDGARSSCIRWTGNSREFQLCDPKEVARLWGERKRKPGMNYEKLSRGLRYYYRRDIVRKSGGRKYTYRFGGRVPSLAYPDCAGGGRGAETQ
# In short: as §1
# ELF3 = target: T11, ELF3 (Homo sapiens, UniProt P78545 1-371); conditions: protein: recombinant; tags: N-terminal GST; dsDNA, one strand shown
# T11 sequence: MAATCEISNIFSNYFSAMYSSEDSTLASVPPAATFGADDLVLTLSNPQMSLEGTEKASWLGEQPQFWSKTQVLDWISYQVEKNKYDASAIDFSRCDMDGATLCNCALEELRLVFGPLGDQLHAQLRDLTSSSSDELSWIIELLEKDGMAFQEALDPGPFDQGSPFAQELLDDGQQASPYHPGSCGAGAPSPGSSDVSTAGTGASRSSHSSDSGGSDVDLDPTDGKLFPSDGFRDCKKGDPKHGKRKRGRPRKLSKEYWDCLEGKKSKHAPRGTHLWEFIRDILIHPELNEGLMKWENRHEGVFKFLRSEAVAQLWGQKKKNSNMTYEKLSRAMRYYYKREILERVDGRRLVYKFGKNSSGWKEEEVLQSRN
# In short: as §1
# CRX = CRX (Homo sapiens, UniProt O43186 1-299); conditions: protein: recombinant; tags: N-terminal GST; dsDNA, one strand shown
# CRX, sequence (O43186 whole entry): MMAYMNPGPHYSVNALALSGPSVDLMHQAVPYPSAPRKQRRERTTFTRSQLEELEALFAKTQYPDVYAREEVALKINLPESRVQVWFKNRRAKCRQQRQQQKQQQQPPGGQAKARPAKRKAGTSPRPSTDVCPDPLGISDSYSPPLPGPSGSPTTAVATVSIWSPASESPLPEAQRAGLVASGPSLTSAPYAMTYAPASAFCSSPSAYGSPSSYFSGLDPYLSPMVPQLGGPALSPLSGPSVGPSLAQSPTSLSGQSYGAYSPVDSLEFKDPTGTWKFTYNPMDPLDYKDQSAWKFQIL
# In short: as §1
# ETV1 = ETV1 (Homo sapiens, UniProt P50549 1-477); conditions: protein: recombinant; tags: N-terminal GST; dsDNA, one strand shown
# ETV1, sequence (P50549 whole entry): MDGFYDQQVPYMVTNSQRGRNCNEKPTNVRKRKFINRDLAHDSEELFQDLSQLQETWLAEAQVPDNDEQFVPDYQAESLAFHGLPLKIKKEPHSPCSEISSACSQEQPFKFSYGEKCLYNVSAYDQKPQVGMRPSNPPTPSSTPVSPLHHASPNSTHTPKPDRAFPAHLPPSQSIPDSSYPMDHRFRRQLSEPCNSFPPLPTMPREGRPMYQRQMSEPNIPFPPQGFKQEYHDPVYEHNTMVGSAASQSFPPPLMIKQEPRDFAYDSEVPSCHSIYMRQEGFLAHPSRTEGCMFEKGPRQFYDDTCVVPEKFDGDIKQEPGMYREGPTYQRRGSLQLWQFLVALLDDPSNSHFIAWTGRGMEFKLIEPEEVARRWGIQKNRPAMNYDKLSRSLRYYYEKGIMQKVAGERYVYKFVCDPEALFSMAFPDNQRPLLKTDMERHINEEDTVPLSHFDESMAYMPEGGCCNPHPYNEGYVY
# In short: as §1
sequence,measurement,setting,value
CATCTA,binding signal,FLI1,"1.22 fold enrichment (6-mer frequency, TF over GST control)"
same,binding signal,ELK1,"1.3 fold enrichment (6-mer frequency, TF over GST control)"
same,binding signal,GABPA,"1.25 fold enrichment (6-mer frequency, TF over GST control)"
same,binding signal,ERG,"1.11 fold enrichment (6-mer frequency, TF over GST control)"
same,binding signal,ELF1,"1.25 fold enrichment (6-mer frequency, TF over GST control)"
same,binding signal,EHF,"1.18 fold enrichment (6-mer frequency, TF over GST control)"
same,binding signal,SPI1,"1.16 fold enrichment (6-mer frequency, TF over GST control)"
same,binding signal,SPIB,"1.17 fold enrichment (6-mer frequency, TF over GST control)"
same,binding signal,ELK3,"1.13 fold enrichment (6-mer frequency, TF over GST control)"
same,binding signal,FEV,"1.14 fold enrichment (6-mer frequency, TF over GST control)"
same,binding signal,ETV5,"1.15 fold enrichment (6-mer frequency, TF over GST control)"
same,binding signal,HSF1,"1.47 fold enrichment (6-mer frequency, TF over GST control)"
same,binding signal,SPIC,"1.34 fold enrichment (6-mer frequency, TF over GST control)"
same,binding signal,ELF4,"1.17 fold enrichment (6-mer frequency, TF over GST control)"
same,binding signal,ELK4,"1.33 fold enrichment (6-mer frequency, TF over GST control)"
same,binding signal,ETV2,"1.1 fold enrichment (6-mer frequency, TF over GST control)"
same,binding signal,ELF3,"1.33 fold enrichment (6-mer frequency, TF over GST control)"
same,binding signal,CRX,"1.29 fold enrichment (6-mer frequency, TF over GST control)"
same,binding signal,ETV1,"1.16 fold enrichment (6-mer frequency, TF over GST control)"
